Bioassay records as filed in PubChem BioAssay.
Most compounds without a hit are left out; they make up all but 1.3% or so of the library.
LYPLA1 inh – counter-screen for PME1 inhibitors: inhibitors of human LYPLA1; 0.16% of 320,000 active; inhibition, % at 5.9 µM; O75608; recombinant LYPLA1, FP-Rh probe fluorescence polarization;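 active = inhibition above the mean of all tested compounds plus 3 SD, set per campaign, cut at about 14% in these data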;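 note: inhibitors block serine hydrolase probe labeling of LYPLA1 so polarization falls; 0% = enzyme with DMSO and 100% = wells lacking LYPLA1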
ZTA counter – counter-screen for EBNA-1 inhibitors: inhibitors of Epstein-Barr virus ZTA | P03206 | ZTA-DNA binding, fluorescence polarization | inhibition, % at 11 µM | 0.15% of 320,000 active; in the data active = inhibition above about 33%
Target sequence (P03206 whole entry, looked up): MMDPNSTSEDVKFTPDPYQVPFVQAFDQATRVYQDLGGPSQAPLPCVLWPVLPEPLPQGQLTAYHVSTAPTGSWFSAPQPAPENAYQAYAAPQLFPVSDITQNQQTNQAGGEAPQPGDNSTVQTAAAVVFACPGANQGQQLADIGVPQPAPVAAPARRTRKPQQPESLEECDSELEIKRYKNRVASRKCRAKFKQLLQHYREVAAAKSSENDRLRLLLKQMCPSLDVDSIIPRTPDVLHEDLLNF
EBNA-1 inh – blocks EBNA-1 binding to DNA; EBNA-1 DNA binding, fluorescence polarization; 0.34% of 300,000 active; inhibition, % at 14.8 µM; in the data active = inhibition above about 28%
LYPLA2 inh – counter-screen for PME1 inhibitors: inhibitors of human LYPLA2; O95372; recombinant LYPLA2, FP-Rh probe fluorescence polarization; inhibition, % at 5.9 µM; 0.38% of 320,000 active; AID 2177;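 active = inhibition above the screen-wide mean plus 3 SD, limit set per campaign, cut at about 26% in these data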;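 note: 0% = LYPLA2 with DMSO and 100% = wells lacking LYPLA2 enzyme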
Target sequence (O95372 whole entry, looked up): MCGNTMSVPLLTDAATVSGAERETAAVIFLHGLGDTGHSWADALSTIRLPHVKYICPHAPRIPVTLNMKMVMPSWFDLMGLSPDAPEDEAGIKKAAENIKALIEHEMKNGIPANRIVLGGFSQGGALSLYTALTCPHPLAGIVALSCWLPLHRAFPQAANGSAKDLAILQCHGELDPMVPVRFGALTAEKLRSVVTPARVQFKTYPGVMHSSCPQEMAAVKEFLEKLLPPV
PREPL inh – inhibits the human prolyl oligopeptidase-like enzyme; AID 2751; 0.68% of 320,000 active; inhibition, % at 5.96 µM; Q4J6C6; recombinant PREPL, fluorescence polarization activity-based probe; in the data active = inhibition above about 43%;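 note: 0% = enzyme with DMSO and 100% = wells lacking enzyme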
Starred values were filed as active, the others as inactive.

How did O=C(NCc1n[nH]c(=S)n1-c1cccc(Cl)c1)c1ccc(S(=O)(=O)N2CCCC2)cc1 do in these assays?
LYPLA1 inh: 0.6; ZTA counter: 2.6; EBNA-1 inh: -5.0; LYPLA2 inh: 3.5; PREPL inh: -1.5

How did CC(C)CC(=O)O/N=C1\C(=O)N(Cc2ccc(Cl)cc2)c2ccc([N+](=O)[O-])cc21 do in these assays?
LYPLA1 inh: 9.5; ZTA counter: -9.4; EBNA-1 inh: -7.6; LYPLA2 inh: 43.5*; PREPL inh: 9.4

Results for CCC(=O)C1CCCN(C(=O)CCc2nnc(C3(c4ccc(Cl)cc4)CCC3)o2)C1 (stereo not drawn) ?
LYPLA1 inh: -0.9; ZTA counter: -13.2; EBNA-1 inh: -12.2; LYPLA2 inh: -8.7; PREPL inh: 18.3

Results for COc1cc(/C=N/NC(=O)COc2c(C)cc([N+](=O)[O-])cc2C)ccc1OC(=O)c1ccccc1 ?
LYPLA1 inh: -4.3; ZTA counter: -4.2; EBNA-1 inh: 0.9; LYPLA2 inh: -14.5; PREPL inh: 70.5*

How did CN1CCN(Cc2cc(COCc3ccccc3)c3cccnc3c2O)CC1 do in these assays?
LYPLA1 inh: 2.8; ZTA counter: 9.9; EBNA-1 inh: 0.1; LYPLA2 inh: 5.8; PREPL inh: 47.2*

How did O=C(CCC(F)(F)F)N1CCCC(N2CCN(c3cccc(Cl)c3)CC2)C1 (stereo not drawn) do in these assays?
LYPLA1 inh: -1.4; ZTA counter: -15.0; EBNA-1 inh: -6.2; LYPLA2 inh: 30.2*; PREPL inh: 4.2

Results for COc1cc(/C=N/NC(=O)CNc2n[nH]c(=O)[nH]c2=O)ccc1OCc1ccccc1 ?
LYPLA1 inh: 3.5; ZTA counter: -14.1; EBNA-1 inh: 2.7; LYPLA2 inh: 6.2; PREPL inh: 16.9

How did Cc1ccc2oc(-c3ccc(C)c(NC(=S)NC(=O)c4cccs4)c3)nc2c1 do in these assays?
LYPLA1 inh: -0.9; ZTA counter: -11.9; EBNA-1 inh: 29.2*; LYPLA2 inh: -1.3; PREPL inh: -6.8

How did N=c1n(CCN2CCCCC2)c2ccccc2n1CC(=O)c1ccc(Cl)c(Cl)c1 do in these assays?
LYPLA1 inh: -8.3; ZTA counter: -0.2; EBNA-1 inh: -5.3; LYPLA2 inh: -15.8; PREPL inh: 43.2*

Results for O=C(O)c1ccc2c(c1)[C@@H]1C=CC[C@@H]1[C@H](c1ccccn1)N2 ?
LYPLA1 inh: -7.3; ZTA counter: 79.8*; EBNA-1 inh: 20.0; LYPLA2 inh: 10.3; PREPL inh: 13.8

How did Cc1ccc(CN2C(=O)N/C(=C\c3ccc(N4CCOCC4)cc3)C2=O)cc1 do in these assays?
LYPLA1 inh: 3.0; ZTA counter: -23.5; EBNA-1 inh: 18.9; LYPLA2 inh: 4.9; PREPL inh: 70.7*

How did CC(=O)c1ccc(-c2ccc(C(=O)N3CCCc4ccccc43)o2)cc1 do in these assays?
LYPLA1 inh: -6.3; ZTA counter: 2.3; EBNA-1 inh: 1.1; LYPLA2 inh: 7.6; PREPL inh: -10.4

Results for Cc1cccc(NC(=O)COC(=O)c2cccc3c2C(=O)c2ccccc2C3=O)c1C ?
LYPLA1 inh: -3.7; ZTA counter: 8.8; EBNA-1 inh: 9.6; LYPLA2 inh: 6.2; PREPL inh: 59.1*

Results for CC(=O)c1ccc(OCCCCOc2ccc(C(C)=O)cc2)cc1 ?
LYPLA1 inh: -2.4; ZTA counter: -18.4; EBNA-1 inh: -3.1; LYPLA2 inh: 4.7; PREPL inh: -11.7

Results for CN1Cc2c(N3CCOCC3)nc3sc(C(=O)c4ccc(Br)cc4)c(N)c3c2CC1(C)C ?
LYPLA1 inh: 4.0; ZTA counter: 10.1; EBNA-1 inh: -1.8; LYPLA2 inh: 2.4; PREPL inh: 68.3*

How did O=C(Nc1ccc(C2=NCCN2)cc1)c1ccc(C(=O)Nc2ccc(C3=NCCN3)cc2)c([N+](=O)[O-])c1 do in these assays?
LYPLA1 inh: 2.5; ZTA counter: -19.3; EBNA-1 inh: -6.0; LYPLA2 inh: -5.0; PREPL inh: 45.1*

Results for COc1cc(C2C(C#N)=C(N)Oc3n[nH]c(C)c32)cc2c1OCO2 (stereo not drawn) ?
LYPLA1 inh: 1.5; ZTA counter: 4.3; EBNA-1 inh: 2.2; LYPLA2 inh: 3.1; PREPL inh: -4.2

What do the screens show for `O=C(Nc1cccc(O)c1)c1c(O)c2ccccc2[nH]c1=O`?
LYPLA1 inh: -4.6; ZTA counter: -13.3; EBNA-1 inh: 12.3; LYPLA2 inh: -11.0; PREPL inh: -1.4

How did CCC(=O)Nc1nnc(SCC(=O)N2c3ccccc3CC2C)s1 (stereo not drawn) do in these assays?
LYPLA1 inh: 0.1; ZTA counter: 2.1; EBNA-1 inh: -4.3; LYPLA2 inh: 0.8; PREPL inh: -2.3

Results for CCn1c(=N)n(CC(=O)c2ccc(Cl)c(Cl)c2)c2ccccc21 ?
LYPLA1 inh: -4.0; ZTA counter: 1.2; EBNA-1 inh: -9.4; LYPLA2 inh: -4.3; PREPL inh: 39.0

What do the screens show for `Cc1c(NS(=O)(=O)c2cc(Br)cc3c2N(C(=O)C2CC2)CC3)c(=O)n(-c2ccccc2)n1C`?
LYPLA1 inh: -0.9; ZTA counter: 8.4; EBNA-1 inh: 14.4; LYPLA2 inh: -1.2; PREPL inh: -3.5

How did CC1CCN(C(=O)CCc2ccc(Oc3cc([N+](=O)[O-])cc([N+](=O)[O-])c3)cc2)CC1 do in these assays?
LYPLA1 inh: 4.2; ZTA counter: -6.7; EBNA-1 inh: -3.2; LYPLA2 inh: 36.8*; PREPL inh: 16.6

What do the screens show for `CCN(CC)C1=CC2=CC(=C(C#N)C#N)CCC2CC1` (stereo not drawn)?
LYPLA1 inh: 7.2; ZTA counter: -2.1; EBNA-1 inh: 4.8; LYPLA2 inh: 1.8; PREPL inh: 17.8

What do the screens show for `Brc1ccc(CSc2ccc3nnc(-c4ccccn4)n3n2)cc1`?
LYPLA1 inh: -1.1; ZTA counter: 2.2; EBNA-1 inh: 5.4; LYPLA2 inh: 5.7; PREPL inh: 45.1*

Results for O=C(O)C1CCCCC1C(=O)Nc1ccc(S(=O)(=O)N2CCCCC2)cc1 (stereo not drawn) ?
LYPLA1 inh: -1.1; ZTA counter: 15.0; EBNA-1 inh: -3.2; LYPLA2 inh: -6.1; PREPL inh: -0.5

Results for O=c1[nH]c(Cc2cccs2)nc2scc(-c3ccc(Cl)cc3)c12 ?
LYPLA1 inh: 0.4; ZTA counter: -7.6; EBNA-1 inh: -0.7; LYPLA2 inh: 4.1; PREPL inh: 55.1*

Results for O=C(NN1C(=O)/C(=C/C=C/c2ccco2)SC1=S)c1ccncc1 ?
LYPLA1 inh: -8.6; ZTA counter: 74.2*; EBNA-1 inh: 50.8*; LYPLA2 inh: -4.8; PREPL inh: 16.9

Results for CC(C)(C)c1ccc(OCC(=O)NNC(=S)NC(=O)c2ccccc2[N+](=O)[O-])c(Br)c1 ?
LYPLA1 inh: 3.9; ZTA counter: -7.7; EBNA-1 inh: -17.1; LYPLA2 inh: 26.7*; PREPL inh: 0.9

Results for CC1(C(=O)OCC(=O)NNC(=O)COc2ccc(Cl)cc2)CC1(Cl)Cl (stereo not drawn) ?
LYPLA1 inh: 1.1; ZTA counter: 3.9; EBNA-1 inh: -1.7; LYPLA2 inh: 4.1; PREPL inh: -2.8

How did COc1ccc(C2=NOC(C(=O)N3CCN(C(=O)c4ccco4)CC3)C2)cc1OC (stereo not drawn) do in these assays?
LYPLA1 inh: 0.1; ZTA counter: -5.7; EBNA-1 inh: -3.5; LYPLA2 inh: 6.4; PREPL inh: 6.6
